In PubChem BioAssay (NCATS):
Records with an inconclusive call do not appear. Active and inactive are the calls of the source. Calls follow the shape of the dose curve; as a rule, active = well fitted cell-killing curve with a large enough effect; inconclusive = small, poorly fitted or top-dose-only effect; inactive = flat fitted curve, though single readings scatter.

Assay: qHTS of pediatric cancer cell lines to identify multiple opportunities for drug repurposing: Primary screen for Rh18 cells (AID 1347102); also: nearly all actives have a fitted effect of over 65% in size
Conditions: Rh18 rhabdomyosarcoma viability, CellTiter-Glo luminescence, 48 h; series mostly up to 46 µM; activity change, negative = cytotoxic: at the top concentration
From the text: Drug repurposing or repositioning has been offered as a strategy for drug development in oncology programs. This approach has special potential for childhood cancers and other rare or orphan diseases, where the expected return on new drug development has been a disincentive to pharmaceuticals.
In this project we exploit the poly-pharmacology of drugs to discover new indications via phenotypic screening of a panel of 19 well-characterized cell lines derived from solid tumors seen in children and adolescents. The goal is to identify approved drugs with previously unrecognized anticancer properties that has the potential to reveal new mechanisms and biological processes involved in carcinogenesis or drug resistance. We employed a titration-based paradigm (quantitative high-throughput screening or qHTS), where all compounds were tested at multiple concentrations for their effect on cell viability. Concentration-response curves (CRCs) were derived directly from the primary screen, and both potency and efficacy values were used to identify compounds with robust bioactivity profiles. We screened the NIH Chemical Genomics Center (NCGC) Pharmaceutical Collection (NPC) and Mechanism Interrogation Plate (MIPE) small molecule collections of approved and investigational compounds against these cell lines; and measured metabolically active cells after 48 hours of compound treatment as a proxy for cell viability.
Assay Submitter: Nathalia J. Martinez, National Center for Advancing Translational Sciences, National Institutes of Health, Rockville, MD, USA; email: natalia.martinez@nih.gov
[1] Shen, M et al. Quantitative high-throughput phenotypic screening of pediatric cancer cell lines identifies multiple opportunities for drug repurposing. Oncotarget 2017 Dec 19;9(4):4758-4772. PMID 29435139.
The cells were obtained from University of North Carolina (UNC), Pediatric Preclinical Testing Program (PPT), and Coriell Institute (CI).
qHTS cell viability assay:
Cells were assayed in growth media at a density of 500-1,000 cells/well. Five microliters of cells were dispensed into 1,536-well, white, solid-bottom, TC-treated plates (Greiner Bio One) using a multidrop dispenser and incubated at 37 degrees C, 5% CO2, under a humidified atmosphere for 5 hours. Twenty-three nanoliters of compounds and controls (neutral control DMSO or positive control bortezomib at final concentration of 2.3 µM) were subsequently transferred by Kalypsys pintool. For primary screens, the MIPE collection was tested at 11-point dilutions (final concentrations range from 0.78 nM to 46 µM) and the NPC collection at 8-point dilutions (final concentrations range from 0.59 nM to 46 µM). Compounds tested in follow-up screens were assayed at 11-point dilutions. Cells were incubated for 48 hours, followed by addition of 3 µL of CellTiter-Glo (Promega). After a 15 min incubation at room temperature, samples were analyzed for luminescence intensity using a ViewLux High-throughput CCD imager equipped with clear filters.
% is scaled to controls: 0 for no effect and ±100 for the full control effect.

Row | SMILES | activity change, negative = cytotoxic | Potency
1 | C[C@]12Cc3cn[nH]c3C[C@@H]1CC[C@@H]1[C@@H]2CC[C@@]2(C)[C@H]1CC[C@]2(C)O | -3.3% (inactive) | –
2 | NC(=O)c1cc([N+](=O)[O-])cc([N+](=O)[O-])c1 | 3.29% (inactive) | –
3 | CCN[C@H](C)Cc1cccc(C(F)(F)F)c1 | 2.62% [at 92.7 µM] (inactive) | –
4 | CC(C)=CC1C(C(=O)OCN2C(=O)C3=C(CCCC3)C2=O)C1(C)C (stereo not given) | -4.55% (inactive) | –
5 | CN1CC[C@]23c4c5ccc(O)c4O[C@H]2[C@@H](O)C=C[C@H]3[C@H]1C5 | 1.82% [at 92.7 µM] (inactive) | –
6 | C[C@]12CCC(=O)C=C1CC[C@@H]1[C@@H]2CC[C@@]2(C)[C@H]1CC[C@]2(C)O | -16.9% (inactive) | –
7 | CCCCCCCCCC(=O)O[C@H]1CC[C@H]2[C@@H]3CCC4=CC(=O)CC[C@@H]4[C@H]3CC[C@]12C | 3.58% (inactive) | –
8 | O=C1CN=C(c2ccccc2)c2cc([N+](=O)[O-])ccc2N1 | -1.63% (inactive) | –
9 | CCC(C)(C)c1ccc(O)cc1 | 14.8% (inactive) | –
10 | O=C1OC(c2ccc(O)c(S(=O)(=O)O)c2)(c2ccc(O)c(S(=O)(=O)O)c2)c2c(Br)c(Br)c(Br)c(Br)c21 | 2.41% (inactive) | –
11 | O=C(CCCN1CCC2(CC1)C(=O)NCN2c1ccccc1)c1ccc(F)cc1 | 4.82% (inactive) | –
12 | COc1ccc2c3c1O[C@H]1[C@H](O)CC[C@H]4[C@@H](C2)N(C)CC[C@@]341 | 9.98% [at 92.7 µM] (inactive) | –
13 | CCN(CC)CCc1c[nH]c2ccccc12 | -4.98% [at 155 µM] (inactive) | –
14 | CNC(C)(C)Cc1ccccc1 | 2.57% (inactive) | –
15 | c1ccc(CN2CCNCC2)cc1 | 2.96% [at 155 µM] (inactive) | –
16 | COP(=S)(OC)Oc1cc(Cl)c(Cl)cc1Cl | 15.1% (inactive) | –
17 | C[C@]12CCC(=O)C=C1CC[C@@H]1[C@H]3CC[C@](C)(O)[C@@]3(C)CC[C@@H]12 | -22.2% [at 92.7 µM] (inactive) | –
18 | CN1CC[C@]23c4c5ccc(O)c4O[C@H]2[C@@H](O)CC[C@H]3[C@H]1C5 | 2.26% [at 92.7 µM] (inactive) | –
19 | COc1cc(OC)c(OC)cc1C=O | – | inactive
20 | C[N+]1(CCF)[C@@H]2CC[C@H]1CC(OC(=O)C(O)(c1ccccc1)c1ccccc1)C2 (stereo not given in full) | 4.92% (inactive) | –

Row | SMILES | activity change, negative = cytotoxic | Potency
21 | O=c1oc2ccccc2c(O)c1Cc1c(O)c2ccccc2oc1=O | 5.01% (inactive) | –
22 | C=CCC1([C@H](C)CCC)C(=O)NC(=O)NC1=O | 9.27% [at 92.7 µM] (inactive) | –
23 | COC1CC(=C(c2cccs2)c2cccs2)C[N+](C)(C)C1 (stereo not given) | -11.6% (inactive) | –
24 | Clc1cccc(SC2CCNCC2)n1 | 16.4% (inactive) | –
25 | O=C1c2ccccc2C(=O)C1C(=O)C(c1ccccc1)c1ccccc1 | 8.54% (inactive) | –
26 | CC(C(=O)c1ccccc1)N(C)C (stereo not given) | 3.42% (inactive) | –
27 | Oc1ccc(Cl)cc1 | 4.67% (inactive) | –
28 | CCCOC(=O)c1cncn1C(C)c1ccccc1 (stereo not given) | 3.57% (inactive) | –
29 | COC(=O)[C@@H](N)CCCN/C(N)=N/[N+](=O)[O-] | 9.69% (inactive) | –
30 | CCC1(c2ccc(N)cc2)CCC(=O)NC1=O (stereo not given) | – | inactive
31 | O=c1c(C2CC(c3ccc(-c4ccc(Br)cc4)cc3)Cc3ccccc32)c(O)sc2ccccc12 (stereo not given) | 2.29% (inactive) | –
32 | CCN[C@@H](C)Cc1cccc(C(F)(F)F)c1 | 7.28% (inactive) | –
33 | C[C@H](N)C(=O)c1ccccc1 | 2.75% [at 155 µM] (inactive) | –
34 | COc1c2c(cc3c1OCO3)CCN(C)C2 | -1.71% (inactive) | –
35 | COC(=O)C(Cl)C(=O)OC | 11.2% (inactive) | –
36 | Cc1ncsc1CCCl | 11.9% (inactive) | –
37 | C[C@@H]1CC2=CC(=O)CC[C@@H]2[C@H]2CC[C@@]3(C)[C@@H](CC[C@]3(C)O)[C@@H]21 | -2.87% (inactive) | –
38 | C[C@]12CC[C@H]3[C@@H](CCC4=CC(=O)CC[C@@H]43)[C@@H]1CC[C@@H]2OC(=O)CCc1ccco1 | -8.52% (inactive) | –
39 | CCC1(c2ccccc2)C(=O)N(COC)C(=O)N(COC)C1=O | 9.72% (inactive) | –
40 | CN1CCC(O)(c2ccc(F)cc2)C(C(=O)c2ccc(F)cc2)C1 (stereo not given) | 5.69% (inactive) | –
